Results published in paper PMC11006913.

The sequences below were run against HOXC9 (Homo sapiens, UniProt P31274 178-260, R193K) (assay: PBM; 200 nM protein, PBS). Conditions: dsDNA, one strand shown.
HOXC9, sequence (P31274 178-260 R193K): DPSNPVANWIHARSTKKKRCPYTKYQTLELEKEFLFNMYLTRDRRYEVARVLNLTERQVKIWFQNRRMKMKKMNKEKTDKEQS

**Q.** For AGTAATAA, which binding signal is on record?
**A.** 12.3 upbm affinity estimate (log intensity, higher = more binding, comparable within an allelic series)

**Q.** With GAGGGTCC as the sequence, how does the binding signal read?
**A.** 9.32 upbm affinity estimate (log intensity, higher = more binding, comparable within an allelic series)

**Q.** For CCTGCCGC, which binding signal is on record?
**A.** 9.31 upbm affinity estimate (log intensity, higher = more binding, comparable within an allelic series)

**Q.** With CCCTGCGG as the sequence, how does the binding signal read?
**A.** 9.6 upbm affinity estimate (log intensity, higher = more binding, comparable within an allelic series)

**Q.** For GCGTCGCC, which binding signal is on record?
**A.** 9.48 upbm affinity estimate (log intensity, higher = more binding, comparable within an allelic series)

**Q.** With ACTTTACG as the sequence, how does the binding signal read?
**A.** 11.5 upbm affinity estimate (log intensity, higher = more binding, comparable within an allelic series)

**Q.** How did the binding signal turn out when AGGGGCTC was run?
**A.** 9.46 upbm affinity estimate (log intensity, higher = more binding, comparable within an allelic series)

**Q.** For GCAGCGCC, which binding signal is on record?
**A.** 9.72 upbm affinity estimate (log intensity, higher = more binding, comparable within an allelic series)

**Q.** AGATTAAA was tested. Which binding signal did it give?
**A.** 11.2 upbm affinity estimate (log intensity, higher = more binding, comparable within an allelic series)

**Q.** ATAGTCAA was tested. Which binding signal did it give?
**A.** 10.8 upbm affinity estimate (log intensity, higher = more binding, comparable within an allelic series)

**Q.** Which binding signal does the source give for CTGCATAA here?
**A.** 11.2 upbm affinity estimate (log intensity, higher = more binding, comparable within an allelic series)

**Q.** How did the binding signal turn out when AGCCGTGG was run?
**A.** 9.58 upbm affinity estimate (log intensity, higher = more binding, comparable within an allelic series)

**Q.** How did the binding signal turn out when GGAGAACC was run?
**A.** 9.52 upbm affinity estimate (log intensity, higher = more binding, comparable within an allelic series)

**Q.** Which binding signal does the source give for CCTCTCCA here?
**A.** 9.69 upbm affinity estimate (log intensity, higher = more binding, comparable within an allelic series)

**Q.** For CCTACTCG, which binding signal is on record?
**A.** 9.59 upbm affinity estimate (log intensity, higher = more binding, comparable within an allelic series)

**Q.** Which binding signal does the source give for CGCGGGAG here?
**A.** 9.43 upbm affinity estimate (log intensity, higher = more binding, comparable within an allelic series)

**Q.** How did the binding signal turn out when ATTTAATA was run?
**A.** 12.4 upbm affinity estimate (log intensity, higher = more binding, comparable within an allelic series)

**Q.** CTGCCTCC was tested. Which binding signal did it give?
**A.** 9.67 upbm affinity estimate (log intensity, higher = more binding, comparable within an allelic series)

**Q.** How did the binding signal turn out when CTCCACGC was run?
**A.** 9.6 upbm affinity estimate (log intensity, higher = more binding, comparable within an allelic series)

The sequences below were run against HOXA2 (Homo sapiens, UniProt O43364 129-215, R185K) (assay: PBM; 200 nM protein, PBS). Conditions: dsDNA, one strand shown.
HOXA2, sequence (O43364 129-215 R185K): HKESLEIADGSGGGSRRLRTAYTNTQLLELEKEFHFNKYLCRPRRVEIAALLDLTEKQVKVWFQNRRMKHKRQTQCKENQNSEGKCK

**Q.** Which binding signal does the source give for CACGCGGG here?
**A.** 10.2 upbm affinity estimate (log intensity, higher = more binding, comparable within an allelic series)

**Q.** CGGAGCCC was tested. Which binding signal did it give?
**A.** 10.2 upbm affinity estimate (log intensity, higher = more binding, comparable within an allelic series)

**Q.** AGGTGGGG was tested. Which binding signal did it give?
**A.** 10.4 upbm affinity estimate (log intensity, higher = more binding, comparable within an allelic series)

**Q.** With CCTGCCGC as the sequence, how does the binding signal read?
**A.** 9.96 upbm affinity estimate (log intensity, higher = more binding, comparable within an allelic series)

**Q.** Which binding signal does the source give for CCCTGCGG here?
**A.** 10.3 upbm affinity estimate (log intensity, higher = more binding, comparable within an allelic series)

What follows are sequences tested against HOXD13 (Homo sapiens, UniProt P35453 263-343) (assay: PBM; 200 nM protein, PBS). Conditions: dsDNA, one strand shown.
HOXD13, sequence (P35453 263-343): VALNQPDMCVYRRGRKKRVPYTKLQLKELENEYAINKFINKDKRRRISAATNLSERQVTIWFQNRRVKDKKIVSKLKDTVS

**Q.** For ACGATAAA, which binding signal is on record?
**A.** 10.8 upbm affinity estimate (log intensity, higher = more binding, comparable within an allelic series)

**Q.** Which binding signal does the source give for TCGGGCCA here?
**A.** 9.44 upbm affinity estimate (log intensity, higher = more binding, comparable within an allelic series)

**Q.** How did the binding signal turn out when CCCCCCAC was run?
**A.** 9.3 upbm affinity estimate (log intensity, higher = more binding, comparable within an allelic series)

**Q.** Which binding signal does the source give for CTTATAAA here?
**A.** 11.8 upbm affinity estimate (log intensity, higher = more binding, comparable within an allelic series)

**Q.** Which binding signal does the source give for CCCCCCTC here?
**A.** 9.09 upbm affinity estimate (log intensity, higher = more binding, comparable within an allelic series)

**Q.** With CCCTGCGG as the sequence, how does the binding signal read?
**A.** 9.44 upbm affinity estimate (log intensity, higher = more binding, comparable within an allelic series)

**Q.** AGGGGCTC was tested. Which binding signal did it give?
**A.** 9.68 upbm affinity estimate (log intensity, higher = more binding, comparable within an allelic series)

**Q.** GCAGCGCC was tested. Which binding signal did it give?
**A.** 9.61 upbm affinity estimate (log intensity, higher = more binding, comparable within an allelic series)

**Q.** AGCCGTGG was tested. Which binding signal did it give?
**A.** 9.7 upbm affinity estimate (log intensity, higher = more binding, comparable within an allelic series)

**Q.** Which binding signal does the source give for GGAGAACC here?
**A.** 9.46 upbm affinity estimate (log intensity, higher = more binding, comparable within an allelic series)

**Q.** How did the binding signal turn out when ATTTAATA was run?
**A.** 11.9 upbm affinity estimate (log intensity, higher = more binding, comparable within an allelic series)

**Q.** How did the binding signal turn out when CTGCCTCC was run?
**A.** 9.62 upbm affinity estimate (log intensity, higher = more binding, comparable within an allelic series)

The sequences below were run against MSX2 (Homo sapiens, UniProt P35548 130-214) (assay: PBM; 200 nM protein, PBS). Conditions: dsDNA, one strand shown.
MSX2, sequence (P35548 130-214): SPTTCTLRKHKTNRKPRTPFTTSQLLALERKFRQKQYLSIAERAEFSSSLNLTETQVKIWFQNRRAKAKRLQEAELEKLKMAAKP

**Q.** CACAATTA was tested. Which binding signal did it give?
**A.** 13.4 upbm affinity estimate (log intensity, higher = more binding, comparable within an allelic series)

**Q.** For TCGGGCCA, which binding signal is on record?
**A.** 9.63 upbm affinity estimate (log intensity, higher = more binding, comparable within an allelic series)

**Q.** Which binding signal does the source give for CGGGCCAG here?
**A.** 9.56 upbm affinity estimate (log intensity, higher = more binding, comparable within an allelic series)

**Q.** With AGTAATAA as the sequence, how does the binding signal read?
**A.** 12.5 upbm affinity estimate (log intensity, higher = more binding, comparable within an allelic series)

**Q.** Which binding signal does the source give for GCGTCGCC here?
**A.** 9.4 upbm affinity estimate (log intensity, higher = more binding, comparable within an allelic series)

**Q.** With CGCGGGAG as the sequence, how does the binding signal read?
**A.** 9.23 upbm affinity estimate (log intensity, higher = more binding, comparable within an allelic series)

**Q.** How did the binding signal turn out when CTCCACGC was run?
**A.** 9.47 upbm affinity estimate (log intensity, higher = more binding, comparable within an allelic series)

Each sequence was assayed against ALX3 (Homo sapiens, UniProt O95076 139-225) (assay: PBM; 200 nM protein, PBS). Conditions: dsDNA, one strand shown.
ALX3, sequence (O95076 139-225): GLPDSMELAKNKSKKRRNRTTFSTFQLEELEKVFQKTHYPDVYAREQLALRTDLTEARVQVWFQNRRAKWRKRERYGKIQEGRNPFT

**Q.** For CCTCCCAG, which binding signal is on record?
**A.** 7.69 upbm affinity estimate (log intensity, higher = more binding, comparable within an allelic series)

**Q.** For CCCCCCTC, which binding signal is on record?
**A.** 7.67 upbm affinity estimate (log intensity, higher = more binding, comparable within an allelic series)

**Q.** Which binding signal does the source give for AGGTGGGG here?
**A.** 7.86 upbm affinity estimate (log intensity, higher = more binding, comparable within an allelic series)
